# Key:
# Experiment in all cases: pooled miR-30 sensor sort-seq; sequence = guide strand
# Conditions in all cases: shRNA
# XAGE3 = molecular target: XAGE3
# YARS = molecular target: YARS
# YWHAG = molecular target: YWHAG
# YY2 = molecular target: YY2
# YY1AP1 = molecular target: YY1AP1
# ZBTB24 = molecular target: ZBTB24
# ZBTB8A = molecular target: ZBTB8A
# ZDHHC6 = molecular target: ZDHHC6
# ZMAT5 = molecular target: ZMAT5
# ZNF169 = molecular target: ZNF169
# ZNF383 = molecular target: ZNF383
# ZNF32 = molecular target: ZNF32
# ZNF384 = molecular target: ZNF384
# ZNF343 = molecular target: ZNF343
# ZNF512B = molecular target: ZNF512B
# ZNF592 = molecular target: ZNF592
# ZNF548 = molecular target: ZNF548
# ZNF583 = molecular target: ZNF583
# ZNF550 = molecular target: ZNF550
sequence,measurement,setting,value
TTTAAGTCAAATATCTTAGATA,sensor-assay potency score (higher = more potent),XAGE3,-0.923
TCGTAGGATCACAAACTCGGAC,sensor-assay potency score (higher = more potent),YARS,-0.717
TTCTTCACATCCTCCTTCCGAT,sensor-assay potency score (higher = more potent),YARS,-0.429
TTACACTGTTCCATGTCTGTAG,sensor-assay potency score (higher = more potent),YWHAG,0.201
TTTAAGTTTTCTTTTCATCTGA,sensor-assay potency score (higher = more potent),YWHAG,0.297
TAGGGGACCACATAGTCACGGA,sensor-assay potency score (higher = more potent),YY2,-0.62
TCGTCTTCAATGCTATCCGGGA,sensor-assay potency score (higher = more potent),YY2,-0.643
TCAAGTACTCGGAATAATCAGG,sensor-assay potency score (higher = more potent),YY2,-0.787
TAAACCATAAGGATGAATGAGA,sensor-assay potency score (higher = more potent),YWHAG,-0.514
TTTGCTTCCTTTTCGTGTCGGA,sensor-assay potency score (higher = more potent),YY1AP1,0.308
TTCCATCTTGACAACTTCCTCT,sensor-assay potency score (higher = more potent),YY1AP1,0.35
TTCGCTGTAGGCCTTCTCGGAG,sensor-assay potency score (higher = more potent),YWHAG,-0.969
TGAATCTACAGAACAGTCCAGA,sensor-assay potency score (higher = more potent),YWHAG,0.0332
TTGAGCTCTCAAGAAAAGCTTT,sensor-assay potency score (higher = more potent),YY2,-0.69
TTGACTGAGCGAACTTCCTGTT,sensor-assay potency score (higher = more potent),YY2,-0.213
TAGCTGGTTGTCTGAGTCGCAA,sensor-assay potency score (higher = more potent),YY2,-1.47
TTTTTCTAGGCCTTGATCTGAG,sensor-assay potency score (higher = more potent),YY1AP1,-0.00665
TTTGACCTGCATTTGCTTCTGC,sensor-assay potency score (higher = more potent),YY2,0.61
TACTGGACGCTTTCCGTCGGAA,sensor-assay potency score (higher = more potent),YY2,-1.27
ATGAACTTCCTTACACTGGGGT,sensor-assay potency score (higher = more potent),YY1AP1,0.289
TTTAGCTGTCTGTTCTGGCTGA,sensor-assay potency score (higher = more potent),ZBTB24,0.857
TTTAGTAAATTCTGCCAGCTGT,sensor-assay potency score (higher = more potent),YY2,-0.34
TAGAAGGTACTTGTTGTCCTCA,sensor-assay potency score (higher = more potent),YY1AP1,0.0643
TTAAGTTTTCTTTTCATCTGAA,sensor-assay potency score (higher = more potent),YWHAG,0.563
TAAAGTTAGCTTGAGGCTCAGC,sensor-assay potency score (higher = more potent),YY1AP1,-0.69
TTAAGTTTGACGGATCTCCAAA,sensor-assay potency score (higher = more potent),ZBTB24,-1
TTCAGGTAGAACACTTTGCTCT,sensor-assay potency score (higher = more potent),YWHAG,-0.452
TTAAATTCTGCAGTTGCTCTGG,sensor-assay potency score (higher = more potent),ZBTB24,0.17
TTAAGAACTGAGCAGTAGCCAG,sensor-assay potency score (higher = more potent),ZBTB24,-1.12
TTGCTGTATCGACTCTGGCTTG,sensor-assay potency score (higher = more potent),ZBTB24,-0.983
TTAAGACATATCCTGGTGCTAC,sensor-assay potency score (higher = more potent),YY1AP1,-0.46
TTTAACCTTCTCTACCTCCTTC,sensor-assay potency score (higher = more potent),YY1AP1,0.0131
TTGAGAAGTATTCACTACTGGC,sensor-assay potency score (higher = more potent),ZBTB24,0.328
TTAATACTGTCAACTAATCAGA,sensor-assay potency score (higher = more potent),YWHAG,-0.755
TTCAAACAGATCTTCCATCAGC,sensor-assay potency score (higher = more potent),YY1AP1,-0.176
TGTTCTCTGACAATCCTTCTTG,sensor-assay potency score (higher = more potent),YY1AP1,-0.0122
TCCTTCTCTATCTTCTCCCGGT,sensor-assay potency score (higher = more potent),YWHAG,-0.85
TTCCTCTGTAGCATCTTCAGGT,sensor-assay potency score (higher = more potent),YY1AP1,0.0483
TTGTGTCTGCAACATAAGCATT,sensor-assay potency score (higher = more potent),YY2,-1.56
TGTCAAGAGCTGAACATGCTGC,sensor-assay potency score (higher = more potent),YY1AP1,-0.313
TTCTAAGTCTGTCAGTCTGGGA,sensor-assay potency score (higher = more potent),YWHAG,-0.946
TTGGTGGTCAGAGCCTTGCTGC,sensor-assay potency score (higher = more potent),ZBTB24,-1.29
TTCTGCTCCCACTTCCTCGTGC,sensor-assay potency score (higher = more potent),YY2,0.239
AATACCAGCACAGCTAGCCTGA,sensor-assay potency score (higher = more potent),YWHAG,-0.754
TGTCTGAGTCGCAATAGCCCAC,sensor-assay potency score (higher = more potent),YY2,-0.97
TTGTTGAGTATTCTTCTGGGAG,sensor-assay potency score (higher = more potent),ZBTB8A,-0.386
AACTGTTCTATTGTTAAGCTGT,sensor-assay potency score (higher = more potent),ZDHHC6,-0.493
TTCTTGTAGATTTTCAAACTTG,sensor-assay potency score (higher = more potent),ZDHHC6,-0.053
TGTCGTACCAGACCTTCTTGGC,sensor-assay potency score (higher = more potent),ZMAT5,-0.415
TTCAACATTGTGTCTGACCCCC,sensor-assay potency score (higher = more potent),ZNF169,0.288
TAACATGTGAACCACAACTAAA,sensor-assay potency score (higher = more potent),ZNF383,-1.41
TAACGTTAGACTACCTTTTTGC,sensor-assay potency score (higher = more potent),ZNF32,-0.0672
TTAGACTACCTTTTTGCCGGAA,sensor-assay potency score (higher = more potent),ZNF32,-0.355
TCTTCCATGACAGTCCAGCAGG,sensor-assay potency score (higher = more potent),ZNF32,-1.26
TAAGATTTGAGCAATAACTAAA,sensor-assay potency score (higher = more potent),ZNF383,-1.31
TTGGAGTAGAATGTCAGTGAGC,sensor-assay potency score (higher = more potent),ZNF384,-0.969
TATCATTAGAAGGCAAGCCTTT,sensor-assay potency score (higher = more potent),ZNF343,-0.78
TGAATCTTCCTGTAGTGTCTTC,sensor-assay potency score (higher = more potent),ZNF32,-0.275
TTGAGCAATAACTAAAGGCCTT,sensor-assay potency score (higher = more potent),ZNF383,-0.458
TTGACTTATGACTAAAGCCTCG,sensor-assay potency score (higher = more potent),ZNF343,-0.75
TTTCGCTTTATGATTTTGGGTC,sensor-assay potency score (higher = more potent),ZNF343,-0.0502
TATATTCCAAAACATCTCCAAA,sensor-assay potency score (higher = more potent),ZNF383,-1.29
TTGACTTGTCACAAAAGCCTCG,sensor-assay potency score (higher = more potent),ZNF343,-0.0132
TTCTTTAGAGATAATAACTTGG,sensor-assay potency score (higher = more potent),ZNF383,-0.196
TTGACTTCTGGCTAAAACCTCG,sensor-assay potency score (higher = more potent),ZNF343,-0.583
TTGATGTGTAACAAGATTGCCT,sensor-assay potency score (higher = more potent),ZNF32,0.254
TCTCTGATGTTGAACAAGCTTT,sensor-assay potency score (higher = more potent),ZNF383,-0.743
ATAGTCTCTACATTTTCCCCAT,sensor-assay potency score (higher = more potent),ZNF343,-0.495
TTGAATAAATTGTGAGTTCTGA,sensor-assay potency score (higher = more potent),ZNF383,-0.124
TTGAGGATGGACTTACTTCTAA,sensor-assay potency score (higher = more potent),ZNF343,-0.709
AATGTCAGTGAGCACATCCGGC,sensor-assay potency score (higher = more potent),ZNF384,-0.852
TGTAGTGTCTTCGAATCTGGGG,sensor-assay potency score (higher = more potent),ZNF32,0.479
TAACTTGGTTTCACACATCGAT,sensor-assay potency score (higher = more potent),ZNF383,0.203
TTGAGCCTGAGCCTGAGCCTGG,sensor-assay potency score (higher = more potent),ZNF384,-0.986
TTTGATGAGATCTGAGTTCTGG,sensor-assay potency score (higher = more potent),ZNF343,0.519
TCTTCCTGTAGTGTCTTCGAAT,sensor-assay potency score (higher = more potent),ZNF32,-1.44
TAAATTGTGAGTTCTGACTAAA,sensor-assay potency score (higher = more potent),ZNF383,-0.929
TTGAGGATCCTGTAGCCTCAGA,sensor-assay potency score (higher = more potent),ZNF32,-1.2
TTTGACTTATGACTAAAGCCTC,sensor-assay potency score (higher = more potent),ZNF343,-0.874
TTGAACAAGCTTTGAGCTCTGG,sensor-assay potency score (higher = more potent),ZNF383,0.42
TATCCCAGCTTGAGGATCCTGT,sensor-assay potency score (higher = more potent),ZNF32,-0.615
TTGATGAGATCTGAGTTCTGGC,sensor-assay potency score (higher = more potent),ZNF343,0.144
TAGTGTCTTCGAATCTGGGGAT,sensor-assay potency score (higher = more potent),ZNF32,-0.0716
TTGTGTTCTCGATCTGACCTGA,sensor-assay potency score (higher = more potent),ZNF384,0.373
TTATCTTTGTTGTGTTGCCGTC,sensor-assay potency score (higher = more potent),ZNF384,0.0211
TTGAAGAACGCTACATTCTGGG,sensor-assay potency score (higher = more potent),ZNF32,0.82
ATATCTTCCATGACAGTCCAGC,sensor-assay potency score (higher = more potent),ZNF32,-0.761
TTCTATTTCATAAACTTCCTTC,sensor-assay potency score (higher = more potent),ZNF383,-0.0685
TAGAAGGCAAGCCTTTCGCTTT,sensor-assay potency score (higher = more potent),ZNF343,-0.611
TACATGTTGACTGAGGAACTGC,sensor-assay potency score (higher = more potent),ZNF343,-0.356
TTTGGACTTGAACTGCTTCCGG,sensor-assay potency score (higher = more potent),ZNF512B,0.34
TTAGTGACACTAGCCACTCTTT,sensor-assay potency score (higher = more potent),ZNF592,-0.994
TTTCTGGTGATGAACCAGGTGA,sensor-assay potency score (higher = more potent),ZNF548,-0.687
TACCTCTTGACTTCCCAGCTGG,sensor-assay potency score (higher = more potent),ZNF583,0.168
TTCATGGAGAACATCTGCTGAT,sensor-assay potency score (higher = more potent),ZNF550,0.0411
TCTGTCACCTAGTGAAACCAGA,sensor-assay potency score (higher = more potent),ZNF550,-0.609
TTTCTTTTGTGGTTCATGCTTA,sensor-assay potency score (higher = more potent),ZNF583,0.129
TTGTAACCTCTGACACTCCTAC,sensor-assay potency score (higher = more potent),ZNF548,-0.158
TTTTCTACATAGACTTTCCTAT,sensor-assay potency score (higher = more potent),ZNF583,-0.369
TTTCATTCCAGTGTGAACCCTC,sensor-assay potency score (higher = more potent),ZNF550,0.423
TGTCTAACAAATGTGGAGCTGT,sensor-assay potency score (higher = more potent),ZNF548,0.213
TTCTCTGTCCTCTGTGTCCCTG,sensor-assay potency score (higher = more potent),ZNF548,-0.777
TTTCTTTTCTACATAGACTTTC,sensor-assay potency score (higher = more potent),ZNF583,-0.596
TTTTACATTCTTTACACTGATA,sensor-assay potency score (higher = more potent),ZNF583,-0.826
TTGAACTCCAAAGCTTCCCCGA,sensor-assay potency score (higher = more potent),ZNF592,-0.465
TTCGACATTGACTACACTCATA,sensor-assay potency score (higher = more potent),ZNF550,-1.1
TTGTGGAGGTCTGTCTCCGGTG,sensor-assay potency score (higher = more potent),ZNF550,-1.27
AATTCCATTGTGCTCAACCAGG,sensor-assay potency score (higher = more potent),ZNF548,-1.53
TTGAGGTTGAAGATTCCAGAGT,sensor-assay potency score (higher = more potent),ZNF550,-1.04
TTCTTCATATGTCTCTTGCTTT,sensor-assay potency score (higher = more potent),ZNF583,-0.61
TATATCAAAGATTGTATCCTGG,sensor-assay potency score (higher = more potent),ZNF583,0.513
TTTGTCATGCTCTCGTCCCCTT,sensor-assay potency score (higher = more potent),ZNF592,-0.419
ATGAGTTCTGAGCTGCATCTGA,sensor-assay potency score (higher = more potent),ZNF550,-0.453
TCAACAAATGAATAGCTGCAGG,sensor-assay potency score (higher = more potent),ZNF548,-0.782
TGCTGTATGAGTTCTGAGCTGC,sensor-assay potency score (higher = more potent),ZNF550,0.178
TGATGCAGCAACACTGTGGGGG,sensor-assay potency score (higher = more potent),ZNF592,0.194
TTGAGCTCTGGCTAAAGGCTTT,sensor-assay potency score (higher = more potent),ZNF550,-0.685
TTGAAGACCATTTCACAGGAGC,sensor-assay potency score (higher = more potent),ZNF592,-0.241
ATTCATGGAGAACATCTGCTGA,sensor-assay potency score (higher = more potent),ZNF550,-0.38
TTATAAGGTCTTTCTCCGGTGT,sensor-assay potency score (higher = more potent),ZNF548,-0.00393

# Reference: the OligoGym collection
